Source: PubChem BioAssay (National Center for Advancing Translational Sciences (NCATS))
Rows were chosen to be rich in hits. Some 3.6% of all compounds tested hit in one or more screens of this group.
HTT prom inh: HTT promoter inhibition; HEK293 HTT promoter firefly luciferase reporter, 24 h; Potency, µM (titrated, usually from 57.5 µM), for inactives: at the highest dose activity change, negative = inhibition, hits mostly inhibitors; actives 0.93% (n = 48,000); AID 1508623; also: potency is read from the fitted curve at half-maximal effect; nearly all actives have a fitted effect of over 50% in size
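Firefly luciferase signal from promoter-reporter HEK293 cells was scaled between vehicle (0%) and zero RLU (-100%). Compounds were tested at final concentrations of up to 57.5 uM over 24 h at 37 degrees C. PTC124 at 50 uM final served as control inhibitor.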
TSG101-PTAP inh: TSG101-PTAP interaction inhibition, HIV-1 budding; Q99816; Fluorescence polarization, FITC-PTAP peptide/Tsg101, 20 min; Potency, µM (titrated, usually from 115 µM), usual class: inhibitors; 44,000 tested, under 10 active; also: potency is read from the fitted curve at half-maximal effect; 0% is about no effect
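Compounds pinned into 10 uM Tsg101 binding domain, then 50 nM FITC-PTAP peptide added in pH 7.5 HEPES buffer; FP read after 20 min, room temperature. Total S+P intensity flags fluorescent compounds; active cut-off <25 µM, efficacy <60%.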
GPR32 ag: activates human resolvin D1 receptor GPR32; actives 2.5% (n = 48,000); O75388; activation, % at 76.9 µM; CHO-K1 GPR32 beta-arrestin PathHunter luminescence, 90 min; zero percent set by DMSO-only wells; AID 1346428;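 active = activation of at least 60% and not above a set upper limit, about 1 call in 100 departs from these limits; inconclusive = activation of 40% to 60%, or above that upper limit; inactive = activation under 40%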; also: 0% is about no effect
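Beta-arrestin recruitment read-out: luminescence from complemented beta-Gal in CHO-K1 GPR32 PathHunter cells, measured 1 h after detection reagent at ambient temperature following 90 min compound exposure at 37 °C; DMSO served as basal (EC0) control.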
B2AR arrestin ag: beta-arrestin recruitment by human beta2-adrenergic receptor ligands; 44,000 tested, under 10 active; HTLA Tango cells, beta-arrestin recruitment, luciferase luminescence, 18 h; Potency, µM (highest dose often 46.1 µM), hits mostly activators;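 also: potency is read from the fitted curve at half-maximal effect; 0% = DMSO and full agonism = EC100 isoproterenol or metaproterenol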
Target sequence (P07550 whole entry, looked up): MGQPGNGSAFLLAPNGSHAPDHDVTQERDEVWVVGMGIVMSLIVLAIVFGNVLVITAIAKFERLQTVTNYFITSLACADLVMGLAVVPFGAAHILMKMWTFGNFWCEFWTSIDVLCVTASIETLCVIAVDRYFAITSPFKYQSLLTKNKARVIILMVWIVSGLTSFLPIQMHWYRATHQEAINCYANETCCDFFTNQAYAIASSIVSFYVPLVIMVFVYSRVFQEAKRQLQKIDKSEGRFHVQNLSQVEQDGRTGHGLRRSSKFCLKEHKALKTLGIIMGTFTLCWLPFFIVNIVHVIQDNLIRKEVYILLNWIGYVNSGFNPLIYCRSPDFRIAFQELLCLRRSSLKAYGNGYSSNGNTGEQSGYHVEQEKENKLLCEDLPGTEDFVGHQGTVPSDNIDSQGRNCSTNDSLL
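Tango cells (recombinant beta2-AR, beta-arrestin, tTA-driven luciferase), 1500/well in DMEM 1% FBS, treated 18 h at 37 °C with compounds up to 46 µM; luciferin mix added, luminescence read after 15 min; %activity curves fitted and curve-classed.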
GALK inhibitor: inhibits human galactokinase. recombinant GALK, Kinase-Glo ATP luminescence, 1 h. Potency, µM (top dose mostly 57.5 µM), inactives show at the highest dose activity, negative = inhibition, actives largely listed as inhibitors. 44,000 tested, under 10 active. AID 1347072;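 also: plate controls were full GALK reaction for no effect and reaction lacking GALK for full effect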
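Human GALK (5 nM) was incubated with 35 uM ATP and 100 uM galactose in 20 mM HEPES pH 8.0 with MgCl2, NaCl, DTT and BSA for 1 h at room temperature. Remaining ATP was measured by Kinase-Glo Plus luminescence.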
HTT-AS promoter: activates huntingtin-antisense promoter activity; HEK293 HTT-AS promoter firefly luciferase reporter, 24 h; response scale: percent change from vehicle, -100% = no light; Potency, µM (top dose mostly 57.5 µM), for the others: at the top dose activity change, positive = activation, most hits filed as activators; actives 0.24% (n = 48,000); also: potency is read from the fitted curve at half-maximal effect; nearly all actives have a fitted effect of over 55% in size
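Luminescence was read after Dual-Glo reagent and a 10 min room-temperature incubation. Values were normalized to vehicle (0% activity) and zero RLU (-100% activity). Reporter HEK293 cells had been exposed to compounds (up to 57.5 uM final) for 24 h.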
* = called active by the depositor; i = inactive; ? = inconclusive; · = not tested or not shown. Unless noted, calls follow the shape of the dose curve; as a rule, active = well fitted curve in the direction sought with a large enough effect; inconclusive = small, poorly fitted or top-dose-only effect, or another doubt; inactive = no such curve, though single readings can be large; an effect the other way counts as inactive or inconclusive.

SMILES | HTT prom inh | TSG101-PTAP inh | GPR32 ag | B2AR arrestin ag | GALK inhibitor | HTT-AS promoter
CN1C(=O)c2ccccc2Sc2ccc(NC(=O)N3CCN(c4ccccc4F)CC3)cc21 | -17% | i | -5 | i | 0% | -16%
Cc1ccc(-n2ncc3c(NCC(C)C)ncnc32)c(C)c1 | -9% | i | 62* | i | -1% | 17%
CCCCCCCCCCCCCCCCCCN(C)C | -5% | · | 2 | · | · | -11%
CCCCN(C)CC(O)Cn1cc(/C=C/C(=O)c2ccc(C)cc2)c2ccccc21 (stereo not given) | ? | i | 65* | i | -1% | -29%
Nc1ccn([C@@H]2O[C@H](CO)[C@@H](O)C2(F)F)c(=O)n1 | -22% | · | -12 | · | · | -22%
Cc1ccc(Cl)cc1NS(=O)(=O)c1ccc2c(c1)NC(=O)CCS2 | -13% | i | 94* | i | 2% | -27%
Cc1cc(C)cc(NC(=O)c2cc(S(=O)(=O)NCCC3=CCCCC3)ccc2F)c1 | -14% | i | -18 | i | 1% | -22%
Cc1c(Cl)cccc1NS(=O)(=O)c1ccc(NS(=O)(=O)c2ccc3c(c2)OCCO3)cc1 | -28% | i | 68* | i | 1% | -34%
Cc1ccc(NC(=O)Nc2ccc3nc(N4CCN(C)CC4)cc(C)c3c2)cc1F | -21% | i | 94* | i | 2% | -51%
O=C(O)C1=NC(C(=O)O)CC(C=CN2c3cc(O)c(OC4OC(CO)C(O)C(O)C4O)cc3CC2C(=O)O)=C1 (stereo not given) | 14% | · | · | · | · | 4%
CN(C)[C@@H]1C(=O)C(C(N)=O)=C(O)[C@@]2(O)C(=O)C3=C(O)c4c(O)cccc4C[C@H]3C[C@@H]12 | ? | · | 16 | · | · | -28%
COc1cccc(NC(=O)Cn2c(=O)n(Cc3ccco3)c(=O)c3cc(OC)c(OC)cc32)c1 | -14% | i | 74* | i | 2% | -25%
CC(C)C(=O)OCc1cc(=O)n2nc(C3CCCCC3)sc2n1 | 13% | i | -9 | i | 1% | 12%
N=C1SC(=Cc2ccc(-c3ccc4c(c3)C(=O)NC4=O)o2)C(=O)N1c1ccc(Br)cc1 | 11% | · | · | · | · | 2%
O=C(/C=C/c1cn(CC(O)CN2CCCCCC2)c2ccccc12)c1ccccc1 (stereo not given) | -6% | i | 4 | i | 1% | -15%
O=c1cc(-c2cccc3c2Sc2ccccc2S3)oc(N2CCOCC2)c1 | ? | · | · | · | · | -24%
CC(=O)O[C@@H]1CC2C3CCc4cc(OC(=O)c5ccccc5)ccc4C3CCC2(C)[C@H]1OC(C)=O (stereo not given in full) | -4% | · | 4 | · | · | -1%
Cc1ccc(NS(=O)(=O)c2ccc(-n3cccn3)cc2)cc1Cl | ? | i | 73* | i | 1% | -32%
CCOc1ccc(NC(=O)c2ccc3c(c2)CCN3S(=O)(=O)CC)cc1 | ? | i | 67* | i | -13% | -30%
CCCCn1c(=N)n(CCCOc2ccc(F)cc2)c2ccccc21 | -30% | i | 76* | i | 4% | -25%
COc1ccc(C(Nc2ccccn2)c2ccc3ccc(C)nc3c2O)cc1C (stereo not given) | ? | i | 90* | i | 0% | -31%
Cc1nc(N)sc1-c1ccnc(Nc2ccc(N3CCOCC3)cc2)n1 | -26% | · | · | · | · | ?
CCNC(=O)Nc1ccc(Oc2ncnc(N)c2C=NOC)cc1Cl | -5% | · | · | · | · | -2%
O=C(Nc1nc2cccc(-c3ccc(CN4CCS(=O)(=O)CC4)cc3)n2n1)C1CC1 | 25% | · | · | · | · | 24µM*
CCOc1ccc(NC(=O)CN2CCSc3ccc(S(=O)(=O)N4CCCC4)cc32)cc1 | 25µM* | i | 0 | i | 4% | -39%
SMILES | HTT prom inh | TSG101-PTAP inh | GPR32 ag | B2AR arrestin ag | GALK inhibitor | HTT-AS promoter
Fc1cccc(-c2nc(-c3ccncc3)no2)c1 | 40% | i | -5 | i | -8% | 4µM*
O=C(NCCc1csc2nc(-c3cccc(F)c3)nn12)c1ccc(Br)o1 | -9% | i | 97* | i | 0% | -12%
Cc1nn2c(=O)cc(COC(=O)c3ccc(NC(=O)COc4ccc(C)c(C)c4)cc3)nc2s1 | -11% | i | 20 | i | 1% | 2%
COc1cc(NC(=O)c2ccc(C)cc2)ccc1NC(=O)c1cc2ccccc2o1 | 10% | i | -3 | i | 0% | 10%
CCOC(=O)c1c(Nc2ccc(O)cc2)nnc(-c2ccccc2)c1-c1ccccc1 | -17% | i | 66* | i | -12% | -19%
Cc1ccc(NC(=O)c2cc(S(=O)(=O)NCCC3=CCCCC3)ccc2F)cc1F | 11µM* | i | 1 | i | -1% | -90%
Cc1ccc2nc(NS(=O)(=O)c3ccc(Cl)cc3)c(Nc3ccc(C(=O)O)cc3)nc2c1 | 1% | i | 83* | i | 0% | 0%
COc1ccc(CNC(=O)c2cc(-c3cccc(Cl)c3)on2)cc1 | · | i | 66* | i | -4% | ·
Cc1c(Cl)cccc1NC(=O)c1cc(-c2ccc3c(c2)OCO3)on1 | · | i | 9 | i | 4% | ·
COC(=O)c1ccccc1NC(=O)Cn1nnc(-c2ccc(OC)cc2)n1 | -30% | i | -1 | i | 2% | -26%
COc1cccc(Cn2nc(SC)c(S(=O)(=O)c3ccccc3)c2N(C(C)=O)C(C)=O)c1 | -28% | i | ? | i | -4% | -29%
COc1cc(OC)c(C2Nc3ccccc3-c3nnc(SCc4ccccc4)nc3O2)cc1OC (stereo not given) | 6% | i | 64* | i | ? | 28%
CC1CCCCN1CCCOC(=O)c1ccc(OC2CCCCC2)cc1 (stereo not given) | -7% | · | ? | · | · | -16%
CN(C)C1CCN(C(=O)c2ccc(NC(=O)Nc3nc(N4CCOCC4)nc(N4CCOCC4)n3)cc2)CC1 | ? | · | · | · | · | -37%
Cc1cccc(N(C)C(=S)Oc2ccc3c(c2)C2CCC3C2)c1 (stereo not given) | 11% | · | 0 | · | · | -7%
NS(=O)(=O)c1ccc(NC2=CC(=O)c3ccccc3C2=O)cc1 | -10% | · | · | · | · | -17%
O=C(CSc1nnc(-c2ccccc2Br)n1-c1ccccc1)c1ccc(F)cc1 | -38% | i | 60* | i | -1% | -29%
CCC(=O)Nc1ccc2nc(SCCOc3cccc(C)c3)sc2c1 | ? | i | 86* | i | -1% | -30%
CCOC(=O)c1ccc(Nc2nc3ccccc3nc2NS(=O)(=O)c2ccc(Cl)cc2)cc1 | ? | i | ? | i | -1% | -21%
O=S(=O)(Nc1cccc(Cl)c1)c1ccc2[nH]c3c(c2c1)CCCCCC3 | ? | i | 62* | i | -4% | -37%
